Here are results for 17 molecules from PubChem BioAssay (NCI).

Test systems include EKVX NSCLC; SN12C renal; UO-31 renal; TK-10 renal; ACHN renal; CAKI-1 renal; MOLT-4 leukemia; A498 renal; CCRF-CEM leukemia.
What all share (assay): NCI-60 one-dose screen, 48 h (100 = growth as untreated, 0 = no growth, -100 = all killed)
Common to all, as to conditions: 10 µM unless noted

This is part of a sample that, as a whole, favours compounds with a hit. Of some 83,000 tested, about 20% had one in any assay.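 Cell lines were cultured in 96-well plates, exposed to a single compound concentration, and assessed for percent growth 48 hours later.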 A number with no mark means an inactive call. Activity calls are given as the source filed them. How the source made its calls: active means growth percent below 10; inactive means the rest.

As for `Nc1nc(-c2cccc([N+](=O)[O-])c2)c(N=Nc2cccc([N+](=O)[O-])c2)s1`, the growth in the test with EKVX NSCLC is 78.1%; in the test with SN12C renal it was 22.5%; in the test on UO-31 renal, 13.5%; with TK-10 renal it was 7.2% (active); in the test on ACHN renal it was 11.5%; with CAKI-1 renal it was 34.5%. The growth with MOLT-4 leukemia is 112%.

In the case of `O=C(NCCn1ccnc1)c1ccc(-c2nc3ccc4[nH]ncc4c3c3c2CCCC3)cc1`, the growth is 87.6% in the test with EKVX NSCLC; 81.6% in the test on SN12C renal; 92.4% in the test with UO-31 renal; 77.7% in the test with TK-10 renal; 88.4% with ACHN renal; 73.5% with A498 renal. Further, the results for the growth in the test with CCRF-CEM leukemia and in the test on MOLT-4 leukemia were 19.5% and 29.1%, respectively.

As for `CCO/C=N/C1=C(C#N)C(c2ccc(OC)cc2)c2sc3c(C)cccc3c2O1` (stereo not given), the growth was 25.2% with SN12C renal; 34.3% with UO-31 renal; 78.5% with TK-10 renal; 33.3% in the test on CAKI-1 renal; -15.6% (active) with A498 renal; -2.18% (active) in the test on CCRF-CEM leukemia. Further, the growth in the test on MOLT-4 leukemia is 16.4%.

Take `CC(C)c1ccc(NCc2cn(-c3ccc(C(=O)O)cc3)nc2-c2cc(C(F)(F)F)cc(C(F)(F)F)c2)cc1`: the growth in the test with EKVX NSCLC was 79.2%; with SN12C renal, 85.9%; in the test on UO-31 renal, 78.6%; in the test with TK-10 renal, 118%; in the test with CAKI-1 renal it was 63.7%; in the test on A498 renal, 90%. The growth with CCRF-CEM leukemia was 74.8%; in the test with MOLT-4 leukemia it was 71.6%.

In the case of `CC1(COc2ccc3ncc(C#Cc4cncc(C(=O)Nc5cccc(C(F)(F)F)c5)c4)n3n2)COC1`, the growth with EKVX NSCLC is 101%; with SN12C renal, 61.9%; with UO-31 renal, 58.2%; in the test on TK-10 renal, 128%; in the test with ACHN renal, 72.4%; with CAKI-1 renal it was 81.7%. Also, the growth is 88.4% in the test with CCRF-CEM leukemia and 84.9% with MOLT-4 leukemia.

As for `Cc1cc(C)c2sc(=O)n(Cc3nnc(SCCC(=O)O)o3)c2n1`, the growth in the test with SN12C renal is 97.8%; with UO-31 renal, 91.8%; with TK-10 renal, 103%; in the test on ACHN renal it was 103%; in the test on CAKI-1 renal, 89.5%; in the test with CCRF-CEM leukemia, 56.6%. Also, the growth in the test with MOLT-4 leukemia is 90.6%.

As for `CCOC(=O)c1c(Nc2ccccc2)nn2c(-c3ccc(Cl)cc3)ccnc12`, the growth was 88.9% in the test with EKVX NSCLC; 83.9% in the test with SN12C renal; 98.1% in the test on TK-10 renal; 47.2% in the test with ACHN renal; 56.1% in the test on CAKI-1 renal; 16.2% in the test with CCRF-CEM leukemia. Besides, the growth in the test on MOLT-4 leukemia is 86%.

As for `COc1ccc(NC(=O)CSc2nnc(-c3ccc4nc(-c5ccc(OC)c(OC)c5)[nH]c4c3)o2)cc1OC`, the growth with EKVX NSCLC is 107%; with UO-31 renal, 73.5%; in the test on TK-10 renal it was 117%; in the test on ACHN renal, 94.2%; in the test with CAKI-1 renal, 94.7%; in the test with A498 renal, 93.3%. For the same molecule, the growth is 86% in the test on CCRF-CEM leukemia and 86.6% in the test with MOLT-4 leukemia.

Regarding `Cc1ccc2c(c1)C(=O)/C(=C/c1cccc(F)c1)S2`, the growth was 98.5% with EKVX NSCLC; 101% with SN12C renal; 88.4% in the test with UO-31 renal; 123% in the test on TK-10 renal; 102% in the test with ACHN renal; 85.8% with CAKI-1 renal. The growth in the test on CCRF-CEM leukemia was 104%; in the test with MOLT-4 leukemia, 106%.

As to `C[C@@H]1C[C@H]2C(=O)O[C@@H](C)C(NC(=O)[C@H](Cc3cc(F)cc(F)c3)NC(=O)Nc3ccc(Cl)cc3F)C(=O)N3CCC[C@H]3C(=O)N3CCCC[C@H]3C(=O)N[C@@H](CO)C(=O)N2C1` (stereo not given in full), the growth in the test with EKVX NSCLC was 30.9%; with SN12C renal it was 21.5%; in the test on UO-31 renal, 34.9%; with TK-10 renal, 54.7%; in the test on CAKI-1 renal it was 17.5%; in the test on CCRF-CEM leukemia, 32.7%. Further, the growth in the test with MOLT-4 leukemia is 36.5%.

Regarding `Cc1cccc(/C=C/C(=O)Nc2ncc(Cc3cccc(C)c3)s2)c1`, the growth in the test with EKVX NSCLC is 36.8%; with SN12C renal, 38.5%; in the test with UO-31 renal, 35.4%; in the test on TK-10 renal, 54.6%; in the test on ACHN renal, 42.1%; with CAKI-1 renal it was 25.3%. The growth with MOLT-4 leukemia is 22%.

For the molecule `CNC(=O)c1cc(-n2ccc3cc(NC(=O)Nc4ccc(N5CCOCC5)c(C(F)(F)F)c4)ccc32)ccn1`, the growth is 65.4% with EKVX NSCLC; 55.3% in the test on SN12C renal; 35.2% in the test on UO-31 renal; 61.3% in the test with TK-10 renal; 41.3% with CAKI-1 renal; 70.7% with A498 renal. The growth with MOLT-4 leukemia was 13.8%.

Consider `N#Cc1c(Nc2ccccc2)nn2c(-c3ccc([N+](=O)[O-])cc3)ccnc12`, for which the growth is 99.5% with EKVX NSCLC; 104% in the test with SN12C renal; 84% with UO-31 renal; 98% in the test on TK-10 renal; 91.9% in the test with CAKI-1 renal; 104% in the test on CCRF-CEM leukemia. Moreover, the growth with MOLT-4 leukemia is 105%.

For `CNC(=O)c1cc(Oc2ccc3nc(NC(=O)c4ccc(N5CCOCC5)c(C(F)(F)F)c4)sc3c2)ccn1`, the growth is 78.7% with EKVX NSCLC; 90.4% with SN12C renal; 127% in the test with TK-10 renal; 91.5% with ACHN renal; 87.2% in the test with CAKI-1 renal; 75.6% with CCRF-CEM leukemia. Further, the growth with MOLT-4 leukemia is 75.8%.

On to `COc1ccc(-n2c(SCc3nnc(NC(=O)c4ccc(Br)cc4)s3)nc3cc(OC)c(OC)cc3c2=O)cc1`, for which the growth was 91.1% in the test on EKVX NSCLC; 91% in the test with SN12C renal; 118% in the test with TK-10 renal; 97.5% in the test on ACHN renal; 83.8% in the test on CAKI-1 renal; 90.9% with CCRF-CEM leukemia. Besides, the growth in the test on MOLT-4 leukemia was 105%.

For the molecule `Cc1cc(C)c(N2C(=O)CC(Nc3ccc(Cl)cc3Cl)C2=O)c(C)c1` (stereo not given), the growth in the test with SN12C renal was 98.2%; in the test with UO-31 renal it was 85.9%; in the test on TK-10 renal, 109%; in the test on ACHN renal, 103%; in the test on CAKI-1 renal it was 87.6%; with CCRF-CEM leukemia, 105%. For the same molecule, in the test with MOLT-4 leukemia, the growth is 103%.

As for `Cc1cc(C)cc(C(=O)Nc2cccc(C#Cc3cccc4[nH]nc(N)c34)c2)c1`, the growth with EKVX NSCLC is 89.3%; in the test on SN12C renal, 71.5%; in the test on UO-31 renal, 62.2%; in the test with TK-10 renal it was 92.9%; in the test on ACHN renal it was 56.2%; in the test on CAKI-1 renal, 55.3%. Further, the growth is 30.5% in the test with CCRF-CEM leukemia and 27% in the test with MOLT-4 leukemia.
